# Activity calls are given as the source filed them.
# Tests used:
# [1] = biological target: Albumin (Bos taurus) (UniProt P02769); test: compounds binding labelled BSA control protein – biochemical, small-molecule microarray, Alexa647 label, 635/667 nm fluorescence, artefact control for SMM control protein annotation, profiling panel (AID 1118); conditions: BSA-A647 binding, fluorescence 635 nm, higher = more signal;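 note: score merges 667 nm emission intensity and signal-to-noise per printed compound spot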
# [2] = probe aXIP binding to arrayed compounds – biochemical, NeuroSMM set, 635/667 nm fluorescence, primary screen (AID 1119); conditions: small-molecule microarray, higher = more signal, called active from +8 up or from −8 down;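 note: probe is the protein aXip251-270 applied at 1 µg/mL to compound-printed slides; binding of probe to printed compounds measured as 667 nm fluorescence plus signal to noise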
# [3] = probe aNOTCH3 binding on compound microarray – biochemical, small-molecule microarray, 635/667 nm fluorescence, primary screen (AID 1120); conditions: higher = more signal;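 note: probe is a biotin-tagged antibody raised against NOTCH3 rather than NOTCH3 protein; score merges spot fluorescence near 667 nm with spot signal to noise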
# [4] = probe aNOTCH2 binding on compound microarray – biochemical, small-molecule microarray, 635/667 nm fluorescence, primary screen (AID 1121); conditions: higher = more signal;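 note: score merges feature fluorescence read at 667 nm with its signal to noise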
# [5] = biological target: Carbonic anhydrase 2 (Homo sapiens) (UniProt P00918); test: compounds binding carbonic anhydrase 2 – biochemical, small-molecule microarray, Alexa647-labelled CAII, profiling panel (AID 1122); conditions: CAII-A647 binding fluorescence, higher = more signal
# [6] = COS7 lysate on small-molecule microarray, probe aHis, 635 nm (AID 1123); conditions: COS7 cell lysate, fluorescence, higher = more signal;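 note: z-score combines 667nm fluorescence intensity with signal-to-noise per printed compound spot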
# [7] = probe aLAP1 signal on lysate-treated microarray – cell lysate, small-molecule microarray, COS7 lysate, primary screen (AID 1124); conditions: probe aLAP1, fluorescence, higher = more signal;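 note: lysate comes from COS7 cells expressing LAP1 and is applied at 0.3 µg/mL; score merges spot fluorescence near 667 nm with signal-to-noise over triplicate slides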
# [8] = system: Sam68 (KHDRBS1); test: compounds binding KHDRBS1 protein – biochemical, small-molecule microarray, 635 nm fluorescence, primary screen (AID 1125); conditions: higher = more signal;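 note: score merges 667 nm channel intensity with signal to noise over triplicate slides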
# [9] = system: Chordin-like protein 2 (CHRDL2); test: compounds binding chordin-like 2 – biochemical, small-molecule microarray, 635 nm fluorescence, primary screen (AID 1126); conditions: fluorescence 635 nm, higher = more signal;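 note: printed compound slides probed with Chrdl2 protein at 4 µg/mL for 1 h at 4 C; score merges 667 nm emission intensity with signal to noise over three replicate slides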
# [10] = biological target: Concanavalin-A (Canavalia ensiformis) (UniProt P02866); test: compounds binding concanavalin A lectin – biochemical, small-molecule microarray, Alexa647 label, 635 nm, artefact control for SMM control protein annotation, primary screen (AID 1127); conditions: ConA-A647 binding fluorescence, higher = more signal;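 note: z combines 667 nm emission intensity with signal-to-noise across three replicate slides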
# Concanavalin-A (Canavalia ensiformis), sequence (P02866 whole entry, looked up): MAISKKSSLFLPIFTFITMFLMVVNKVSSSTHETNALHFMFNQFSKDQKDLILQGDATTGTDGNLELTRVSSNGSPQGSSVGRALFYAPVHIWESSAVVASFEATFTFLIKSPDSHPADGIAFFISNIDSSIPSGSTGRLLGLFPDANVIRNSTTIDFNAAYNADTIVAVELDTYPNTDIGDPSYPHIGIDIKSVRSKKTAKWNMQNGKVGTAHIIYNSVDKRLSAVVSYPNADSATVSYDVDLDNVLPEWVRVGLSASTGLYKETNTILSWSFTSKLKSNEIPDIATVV
# Albumin (Bos taurus), sequence (P02769 whole entry, looked up): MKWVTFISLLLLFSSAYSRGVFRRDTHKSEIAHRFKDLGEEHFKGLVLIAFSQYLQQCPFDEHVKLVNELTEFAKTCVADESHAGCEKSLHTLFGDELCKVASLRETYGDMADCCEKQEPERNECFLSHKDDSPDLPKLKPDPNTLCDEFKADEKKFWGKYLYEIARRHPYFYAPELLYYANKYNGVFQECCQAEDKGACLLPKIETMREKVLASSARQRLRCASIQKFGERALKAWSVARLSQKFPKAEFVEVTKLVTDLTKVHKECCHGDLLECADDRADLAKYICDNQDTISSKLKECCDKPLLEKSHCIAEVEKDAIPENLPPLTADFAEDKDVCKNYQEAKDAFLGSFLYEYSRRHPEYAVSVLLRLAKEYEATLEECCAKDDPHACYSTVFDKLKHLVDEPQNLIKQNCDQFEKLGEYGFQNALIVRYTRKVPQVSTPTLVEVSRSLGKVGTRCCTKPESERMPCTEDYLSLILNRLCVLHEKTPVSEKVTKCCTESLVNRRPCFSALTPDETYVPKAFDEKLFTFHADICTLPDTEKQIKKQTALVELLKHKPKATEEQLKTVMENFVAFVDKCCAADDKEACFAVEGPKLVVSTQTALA
SMILES,composite z-score [1],composite Z-score [2],composite z-score [3],composite z-score [4],composite z-score [5],composite z-score [6],composite z-score [7],composite z-score [8],composite z-score [9],composite z-score [10]
COc1cc(CO)cc(I)c1O[C@H]1C=C(C(=O)NCCO)C[C@@H](NCc2ccccc2F)[C@@H]1O,0.162,0.235 (inactive),0.0979,-0.179,0.218,0.558,0.303,1.02,0.486,0.746
O=C(N1CCCCC1)[C@@]1(Cc2ccccc2)COC(c2ccc(OCCCO)cc2)=N1,0.874,0.986 (inactive),0.501,0.313,0.714,2.44,0.409,1.33,-0.729,0.892
CCOC(=O)[C@H]1C/C=C/C[C@H](C(=O)OCC)C(=O)O[C@H]2[C@@H](OC)O[C@H](CO)[C@@H](OC(=O)CCc3ccccc3)[C@@H]2OC1=O,0.191,0.476 (inactive),0.996,0.0519,-0.207,-0.188,0.715,-0.378,-0.203,-0.233
NC(=O)NCC#Cc1ccc2c(c1)[C@]1(C(=O)N2)[C@H](C(=O)Nc2nc3ccccc3s2)[C@H]2C(=O)O[C@H](c3ccccc3)[C@H](c3ccccc3)N2[C@@H]1c1ccc(O)cc1,-0.0229,0.157 (inactive),0.114,0.103,0.0856,-0.482,0.274,0.846,0.402,1.07
C[C@H]1C2=C3C(CC[C@H]4C(OCc5ccc(F)cc5C(F)(F)F)OC[C@](C)([C@@H]34)N(C(=O)OC(C)(C)C)C2)C2COC(=O)OCC21 (stereo not given in full),0.963,-0.0452 (inactive),0.242,0.183,0.754,2.93,0.399,1.31,-1.67,1.1
CC(C)CNC(=O)[C@@H]1c2ccccc2C(=O)N(Cc2cc(F)cc(C(F)(F)F)c2)[C@H]1c1ccc(CO)cc1,0.382,-0.161 (inactive),0.0628,-0.0486,0.411,1.07,0.333,0.603,-0.182,0.0535
CC(C)NC(=O)[C@@]1(C)c2ccccc2C(=O)N(C(C)C)[C@H]1c1ccc(CO)cc1,0.177,0.22 (inactive),-0.471,-0.132,0.541,2.61,-0.217,0.121,-2.33,-0.233
CCCCC(=C=CC[C@@H](O)c1ccc(OCCO)cc1)C[C@@H](O)COCc1ccccc1,-0.28,-0.114 (inactive),-0.182,-0.145,0.868,0.173,-0.268,0.61,0.0396,-0.382
Cc1ccc(S[C@]2(C(=O)NCC(F)(F)F)CC(=O)N(Cc3ccccc3)[C@@H]2c2ccc(CO)cc2)cc1,-0.597,0.363 (inactive),-0.115,-0.119,0.699,0.973,-0.0477,0.619,-1.23,-0.643
CCCNC(=O)[C@@]1(c2ccc([N+](=O)[O-])cc2)CC(=O)N(C2CCCCC2)[C@@H]1c1ccc(CO)cc1I,0.529,0.116 (inactive),-0.0328,-0.0635,0.71,1.73,0.521,1.25,-0.0452,1.07
C=CC[C@@]1(C(=O)N2CCCCC2)N=C(c2ccc(OCCCO)cc2)O[C@@H]1c1ccccc1,0.676,-0.221 (inactive),0.284,0.195,0.57,2.39,1.07,1.29,0.453,0.357
CC(CO)N1C(=O)[C@@H]2C3C(=O)OCCC/C=C\[C@H]3OC23C=CCN(Cn2nnc4ccccc42)C(=O)[C@@H]13 (stereo not given in full),0.717,0.323 (inactive),-0.192,-0.14,0.869,-0.202,-0.237,-1.07,0.034,-1.01
CC(C)(C)N1CC=CC23O[C@@H]4C=CCOC(=O)[C@@H]4[C@H]2C(=O)N(CCCO)[C@@H]3C1=O (stereo not given in full),-1.37,0.701 (inactive),-0.478,-0.179,0.917,0.216,-0.343,-1.01,-1.64,-1.62
CC=CC(O)C1C=CC2C(=O)N(c3ccccc3)C(=O)C2N1Nc1ccccc1 (stereo not given),0.867,0.454 (inactive),0.291,0.121,0.681,2.57,0.243,1.29,0.25,1.19
CCOC(=O)C[C@H]1[C@H](OC(=O)Cc2ccc3c(c2)OCO3)[C@@H](NC(=O)C2CCCCC2)c2cc(OCCCO)ccc2N1C(=O)c1ccc2ccccc2n1,0.245,-0.608 (inactive),0.0418,0.358,0.312,0.746,0.15,1.08,1.21,0.662
COCCOC(=O)N1C(=O)[C@@]2(c3cc(C#CC4=CCCCC4)ccc31)[C@H](c1ccc(O)cc1)N1[C@H](c3ccccc3)[C@H](c3ccccc3)OC(=O)[C@H]1[C@@H]2C(=O)Nc1nc2ccccc2s1,0.802,-0.202 (inactive),0.302,-0.121,0.556,2.78,0.657,1.32,0.206,1.12
COc1ccc(C(O)C2C=CC3C(=O)N(C)C(=O)C3N2N2CCCCC2)cc1 (stereo not given),0.999,0.0811 (inactive),0.272,0.233,0.761,2.14,0.986,1.1,0.248,1.11
CC(C)(C)OC(=O)CC[C@]1(C(=O)NCCN2CCOCC2)N=C(c2ccc(OCCCO)cc2)O[C@H]1c1ccccc1,0.824,-0.985 (inactive),0.0636,-0.075,0.745,2.28,-0.657,0.218,-1.21,1.16
C=CCC(OC(C)=O)[C@@H]1[C@@H](N(Cc2cc3ccccc3o2)C(=O)c2ccc(C)cc2)c2cc(OCCCO)ccc2N1C(=O)Cc1ccc2ccccc2c1 (stereo not given in full),0.324,0.0991 (inactive),0.0311,-0.0077,-0.138,0.0465,-0.057,-0.366,0.208,-1.56
CCOC(=O)C1=CC[C@@H](c2cc(Cl)ccc2Cl)N(S(=O)(=O)c2ccc(C)cc2)[C@H]1c1ccc(OC)cc1,0.596,0.552 (inactive),0.258,0.586,0.25,0.515,0.325,-0.0808,-0.362,-1.21
CCC[C@@H]1C[C@@]1(CCC)[C@@H](NP(=O)(c1ccccc1)c1ccccc1)c1ccc(Cl)cc1,-0.811,-1.49 (inactive),0.0306,-0.0166,-0.0589,0.772,0.38,0.179,0.603,-0.765
CCOC(=O)C[C@H]1[C@H](OC(=O)c2ccccc2-c2ccccc2)[C@@H](NC(=O)c2ccc3ccccc3n2)c2cc(OCCCO)ccc2N1C(=O)c1ccc2ccccc2n1,0.202,-0.293 (inactive),-0.0647,-0.0626,0.0023,0.626,-0.283,0.498,0.422,0.762
NCCCCCCNC(=O)[C@H]1C[C@H]2C(=O)N[C@@H](Cc3ccccc3)C(=O)N2[C@H]1c1ccc(O)cc1,0.855,0.126 (inactive),-0.0048,-0.176,0.778,0.734,0.205,1.03,-0.14,1.2
Cc1ccc(S[C@]2(C(=O)NCC(C)C)CC(=O)N(Cc3ccccc3Cl)[C@@H]2c2ccc(CO)cc2I)cc1,-0.253,0.0894 (inactive),-0.179,-0.127,0.763,0.363,0.142,0.245,-0.332,-0.395
CCOC(=O)[C@@H]1[C@@H]2C(=O)N(CC)C(=O)[C@@H]2C[C@@H]1Sc1ccccc1,0.663,-0.889 (inactive),0.191,-0.0297,0.36,1.84,0.68,1.25,-0.235,0.563
C=CCOC(=O)[C@@H]1[C@H]2C(=O)O[C@H](c3ccccc3)[C@H](c3ccccc3)N2[C@H](c2ccc(OCCOC(=O)[C@H]3C[C@H]4C(=O)N[C@@H](CC(C)C)C(=O)N4[C@H]3c3ccc(O)cc3)cc2)[C@@]12C(=O)Nc1ccc(I)cc12,-1.13,0.761 (inactive),0.154,-0.153,0.609,2.3,0.103,1.31,0.959,1.22
O=C1O[C@@H](c2ccccc2)[C@@H](c2ccccc2)N2[C@@H](c3ccc(O)cc3)[C@]3(C(=O)Nc4ccc(C#CCCO)cc43)[C@@H](C(=O)NC[C@H](O)c3ccccc3)[C@H]12,0.273,1.62 (inactive),-0.158,-0.167,0.724,-0.112,0.102,0.249,-1.39,-0.101
C=C(C(=O)CC[C@H](OC(=O)c1cccnc1)c1cccc(OCCO)c1)C(C)C,-0.849,0.587 (inactive),-0.0971,-0.161,0.0143,0.0609,-0.0536,0.481,-0.507,-0.0842

# From PubChem BioAssay
